Results as given in ChEMBL document CHEMBL4513216, “Probing the Open Global Health Chemical Diversity Library for Multistage-Active Starting Points for Next-Generation Antimalarials” (ACS Infect Dis, 2020).
Among all 69,000 compounds or so, about 8,600 (12%) showed an effect of 50% or more. Many of the other results were omitted from the sample, so strong results are more common in it than they were.

test system: Plasmodium berghei; experiment: Screen against P. berghei liver stage (PbLuc), transformed with Luciferase, at 10uM; assay type: functional, HepG2; conditions: tested at 10 uM

Row | Compound | INHIBITION [%]
1 | Oc1nc(N2CCOCC2)nc2c1CCN(Cc1ccc(F)cc1)CC2 | 38.2
2 | CCn1ccnc1CN1CCN(c2nc(C)cc(OC)n2)CC1 | 78.3
3 | COCCN1CCC(CNC(=O)Nc2ccc(SC(F)(F)F)cc2)C1 (stereo not drawn) | 66.5
4 | COCCN(Cc1ccccc1)C(=O)c1cnn(C)c1C | 81.5
5 | O=C(c1cc(-n2cccn2)ccc1Cl)N1CCC(N2CCCC2=O)CC1 | 18.5
6 | c1ccc2c(c1)CC(N1CCCC(NCc3cccc4nonc34)C1)C2 (stereo not drawn) | 41.5
7 | Cc1cc(N(C)Cc2ncc[nH]2)nc(-c2ccccc2)n1 | 59.8
8 | Cc1cc(NC(=O)CN2CCc3c(nc(C(C)C)n3C)C2)n(C)n1 | 36
9 | CC(O)CN1CCN(C(=O)c2ccn(-c3ccc(F)cc3)n2)CC1 (stereo not drawn) | -7.35
10 | CC(C)Cc1noc(CN2CCN(C(=O)c3cccs3)CC2)n1 | 0.891
11 | CCS(=O)(=O)N1CCC2(CC1)CN(c1ccsc1)C(=O)CO2 | 54.4
12 | O=C(c1cccs1)N1CCC2(CC1)CCN(S(=O)(=O)C1CC1)CC2 | 45.7
13 | Cc1nc(COC[C@H]2CCC[C@]23CN(CC2CC2)CCO3)cs1 | 54.4
14 | O=C(c1nc(N2CCCC2)ncc1Cl)N1CCN(Cc2ccsc2)CC1 | 72.1
15 | Cc1nc(N)cc(C2CCN2CCOc2ccccc2)n1 (stereo not drawn) | -0.232
16 | Cc1nc(O)cc([C@@H]2CN(S(=O)(=O)N(C)C)C[C@H]2c2ccccc2F)n1 | -6.15
17 | COc1ccc(CN2C[C@@H](N(C)Cc3ccco3)[C@H]3OCCC[C@H]32)cc1 | 31.8
18 | CNS(=O)(=O)CC(=O)N1CC2(CCCC2)c2c(F)cccc21 | -17.2
19 | CNc1snc(C)c1C(=O)N1CCCC(n2cccn2)C1 (stereo not drawn) | 46.2
20 | CC(=O)N1CCN(c2ccnc(C)n2)CC(COc2ccccc2)C1 (stereo not drawn) | 1.11
21 | CNc1nc(CNC(=O)Nc2ccc(OC)cc2C)cs1 | 21.5
22 | CCOc1cccc(CCNC(=O)Cc2ccn[nH]2)n1 | 61.8
23 | CCN1CCCC1CN(Cc1ccoc1)CC1CCN(CCOC)CC1 (stereo not drawn) | 53.7
24 | CS(=O)(=O)CCSCc1ccc(Br)c(F)c1 | 50.7
25 | CC(C)(O)CN1CCN(C(=O)COCc2ccccc2Cl)CC1 | 23.1
26 | CC(C)c1nn(C)c(N(C)C)c1CNCc1cccc(CN(C)C)c1 | 21.8
27 | COCCN(Cc1cccc(OCCO)c1)Cc1ccccc1F | 13

Row | Compound | INHIBITION [%]
28 | CN(Cc1nc(CS(C)(=O)=O)no1)c1ccccc1 | 19.7
29 | CC(=O)NCC(=O)N1CCC(C2CCN(Cc3ccc(Cl)cc3)C2)CC1 (stereo not drawn) | 26.9
30 | COc1ccc(CN2CCc3ncnc(C4CC4)c3CC2)cc1 | 47.4
31 | Fc1cnc(N2CCO[C@H]3[C@H](OCC4CCOCC4)CC[C@@H]32)nc1 | 38.5
32 | CCN(C1CCN(C(=O)c2cccc(Cl)c2)CC1)S(C)(=O)=O | 50
33 | CCCn1nc(C)c(C(=O)N(C)[C@@H]2CC[C@@H](OC)[C@@H]2O)c1C | 40.65
34 | Cc1cc(C)c(N(CC(O)CNCc2ccco2)S(C)(=O)=O)c(C)c1 (stereo not drawn) | 9.96
35 | COCCNC(=O)NC1(c2nc(C)no2)CCCCC1 | 19.2
36 | CC(=O)N[C@@H]1CN(c2nc(C(N)=O)cs2)C[C@H]1c1ccc(C)o1 | 35
37 | COc1cccc(CN2CCCC(c3cc(C(N)=O)[nH]n3)C2)c1 (stereo not drawn) | -7.31
38 | COCCN1CCC(CNC(=O)C2(c3cc(C)cc(C)c3)CCC2)C1 (stereo not drawn) | 40.9
39 | CCC(C)(C)C(=O)N1C[C@@H]2C[C@@H](c3nnc(C)[nH]3)O[C@@H]2C1 | 30.5
40 | CN(C)S(=O)(=O)N1C[C@@H](Oc2ccccn2)[C@H]2OCCC[C@H]21 | -4.74
41 | CN(C)C(=O)CO[C@H]1CN(Cc2nccs2)[C@@H]2COC[C@H]12 | 0.71
42 | c1ccc(CCCC2CN(Cc3ncc[nH]3)CCO2)cc1 (stereo not drawn) | 28.5
43 | CCn1ncnc1CN1CCOC(Cc2cccc3ccccc23)C1 (stereo not drawn) | 44.3
44 | CC(NS(=O)(=O)CCc1ccccn1)c1ccccc1Br (stereo not drawn) | -9.35
45 | CN(C)c1nc(CNC(=O)N[C@H](CO)c2ccccc2)cs1 | -42
46 | Cc1cc(NC2CCc3nc(C(C)C)nn3C2)n2ncnc2n1 (stereo not drawn) | 49.1
47 | CC(=O)NCC(=O)N1CC[C@H](OCC2CC2)[C@@H]1Cc1cccnc1 | 4.92
48 | O=C(Nc1cnc2n1CCCC2)C1CCNCC1 | 18.7
49 | CCCN1CCN(C(=O)c2cnn(-c3ccccc3F)c2)CC1 | -39.9
50 | CCc1cc(=O)[nH]c(-c2ccc(NC(C)COC)nc2)n1 (stereo not drawn) | -10.3
51 | CC(C)CCCNC(=O)Nc1ccc(C(N)=O)c(Cl)c1 | -49.5
52 | Cc1ccc(CNC(=O)COc2ccc3c(c2)OCC3O)cc1 (stereo not drawn) | 0.266
53 | CN(C)C1CC2(CCN(C(=O)C3(C#N)CC3)CC2)c2ccccc21 (stereo not drawn) | 57.5
